These results are taken from PubChem BioAssay AID1053133 (Broad Institute, 2014).

Out of some 89,000 compounds screened, about 10 (0.01%) were called active. Not shown: some 10% with an inconclusive outcome. Cut-off read from the data, not from the text of the source: active = activity change below about -37% (passing the limit was not always enough); inconclusive = no clear call, values can overlap the other calls; tested in A549 cells. Not all results are given here.

The assay is described as follows: blocks a specific stage of Vaccinia orthopoxvirus infection, primary screen, cell-based, single point (AID 1053133). Conditions: Vaccinia-infected cells, mCherry/Venus stage reporter fluorescence, stronger effect = lower value, concentration not given here; activity change (Venus): measured here: Venus reporter, other viral stage.
Take `N#Cc1cccc(-c2ccc([C@H]3[C@@H](CO)N[C@@H]3CNC(=O)C3CCC3)cc2)c1`: the activity change (Venus) was -1.58% and the activity change (mCherry) was -4.87% (inactive).

`COc1ccc2c3c(n(C)c2c1)[C@H](CO)N(CC1CCCCC1)CC31CCN(Cc2nccs2)CC1`: the activity change (Venus) was -17.6% and the activity change (mCherry) was -20.4% (inactive).

For `C/C=C/c1ccccc1[C@H]1[C@@H](C#N)N(C(=O)Cc2ccccn2)[C@@H]1CO`, the activity change (Venus) is -12.5% and the activity change (mCherry) was -21.2% (inactive).

For `CCNC(=O)[C@H]1[C@H](CO)[C@H]2Cn3c(cccc3=O)[C@@H]1N2Cc1cc(F)ccc1F`, the activity change (Venus) was determined as 15.1% and the activity change (mCherry) was 12.8% (inactive).

As for `O=C(C[C@@H]1CC[C@@H]2[C@H](COC[C@H](O)CN2C(=O)c2ccc3c(c2)OCO3)O1)NC1CCCC1`, the activity change (Venus) is 4.69% and the activity change (mCherry) was 7.59% (inactive).

With `C[C@@H]1CCCCO[C@H](CN(C)S(=O)(=O)c2ccc(Cl)cc2)[C@H](C)CN([C@@H](C)CO)C(=O)c2cc(NS(=O)(=O)c3cn(C)cn3)ccc2O1`, the activity change (Venus) came to 3.71% and the activity change (mCherry) is 0.869% (inactive).

For the compound `CNC(=O)C[C@@H]1CC[C@@H]2[C@H](COC[C@H](O)CN2Cc2ccc(C(F)(F)F)cc2)O1`, the activity change (Venus) was found to be 3.54% and the activity change (mCherry) is 4.2% (inactive).

On to `Cc1noc(C)c1S(=O)(=O)N(C)C[C@@H]1OCCCC[C@@H](C)Oc2ccc(NC(=O)Nc3ccccc3)cc2C(=O)N([C@H](C)CO)C[C@@H]1C`, for which the activity change (Venus) is 5.28% and the activity change (mCherry) is 12.8% (inactive).

For `CC=Cc1ccc2n(c1=O)C[C@@H]1[C@@H](CO)[C@H](C(=O)NCc3cccc(OC)c3)N[C@H]21` (mixture of isomers), the activity change (Venus) was found to be 12.7% and the activity change (mCherry) is 3.42% (inactive).

Take `C/C=C/c1cnc2c(c1)C(=O)N([C@H](C)CO)C[C@H](C)[C@@H](CN(C)S(=O)(=O)c1ccccc1F)O2`: the activity change (Venus) is -1.53% and the activity change (mCherry) is -5.68% (inactive).

As for `COCC(=O)Nc1ccc2c(c1)C(=O)N(C)C[C@H](OC)[C@@H](C)CN(CCc1ccccc1)[C@@H](C)CO2`, the activity change (Venus) is -0.0268% and the activity change (mCherry) is -4.99% (inactive).

With `O=C(C[C@@H]1C[C@@H]2c3cc(NC(=O)Nc4ccccc4F)ccc3O[C@@H]2[C@H](CO)O1)NCCc1ccccc1`, the activity change (Venus) is 7.27% and the activity change (mCherry) is 9.1% (inactive).

Turning to `CCCC(=O)N1CC2(C1)CN(C(=O)Nc1cccc(F)c1)[C@@H](CO)c1c2c2ccc(OC)cc2n1C`, the activity change (Venus) is -2.53% and the activity change (mCherry) is 2.16% (inactive).

As for `COCC(=O)Nc1ccc2c(c1)C(=O)N(C)[C@@H]1CC[C@H](CC(=O)NCC3CC3)O[C@@H]1CO2`, the activity change (Venus) turned out to be 8.99% and the activity change (mCherry) was 16% (inactive).

For `COc1ccc2c3c([nH]c2c1)[C@@H](CO)N(C(=O)Cc1ccccc1)CC31CCN(C)CC1`, the activity change (Venus) was -13.2% and the activity change (mCherry) was -7.54% (inactive).

As to `C[C@H](CO)N1C[C@H](C)[C@H](CN(C)C(=O)C2CCOCC2)Oc2ncc(-c3ccccc3F)cc2C1=O`, the activity change (Venus) came out at 6.04% and the activity change (mCherry) was 8.11% (inactive).

On to `CO[C@H]1CN(C)C(=O)c2cc(NC(=O)C3CCC3)ccc2OC[C@H](C)N(CC2CCCCC2)C[C@@H]1C`, for which the activity change (Venus) amounted to 3.14% and the activity change (mCherry) was -9.01% (inactive).

As for `COc1ccc2c3c(n(C)c2c1)[C@H](CO)N(C)CC31CCN(C(=O)Nc2cccc(F)c2)CC1`, the activity change (Venus) is -8.96% and the activity change (mCherry) was -16.1% (inactive).

As for `CC(C)NC(=O)N1CC(=O)N2[C@@H](CO)[C@H](c3ccc(C#CCN(C)C)cc3)[C@@H]2C1`, the activity change (Venus) was 7.94% and the activity change (mCherry) was 9.18% (inactive).

Consider `O=C(C[C@H]1C[C@H]2c3cc(NC(=O)Nc4ccc(C(F)(F)F)cc4)ccc3O[C@H]2[C@@H](CO)O1)NCCc1ccccc1`, for which the activity change (Venus) was determined as 9.77% and the activity change (mCherry) was 6.8% (inactive).

For the compound `O=C(Nc1ccccc1)N1C[C@@H]2[C@H](c3ccccc31)[C@H](CO)N2C(=O)c1ccccn1`, the activity change (Venus) was 5.62% and the activity change (mCherry) was 10.2% (inactive).

For `Cc1ccc(S(=O)(=O)N(C)C[C@@H]2Oc3ccc(NS(=O)(=O)c4ccc(F)cc4)cc3CC(=O)N([C@@H](C)CO)C[C@H]2C)cc1`, the activity change (Venus) is -2.68% and the activity change (mCherry) is 2.93% (inactive).

As to `COc1ccccc1NC(=O)N[C@H]1CC[C@H](CCn2cc(-c3cccnc3)nn2)O[C@@H]1CO`, the activity change (Venus) was 7.22% and the activity change (mCherry) is -4.31% (inactive).

For the compound `COc1ccc(-c2cn(CC[C@@H]3CC[C@@H](NC(=O)CCN4CCCCC4)[C@@H](CO)O3)nn2)cc1`, the activity change (Venus) came out at 11.2% and the activity change (mCherry) was 5.57% (inactive).

Take `O=C(Cc1ccccn1)N[C@@H]1CC[C@H](CCn2cc(-c3ccc(F)cc3)nn2)O[C@@H]1CO`: the activity change (Venus) was -0.00768% and the activity change (mCherry) is 11% (inactive).

For `Cc1ccc(S(=O)(=O)N[C@@H]2CC[C@@H](CCn3cc(C(C)C)nn3)O[C@H]2CO)cc1`, the activity change (Venus) is 2.74% and the activity change (mCherry) is -0.697% (inactive).

As to `COc1ccc2c3c(n(C)c2c1)[C@H](CO)N(C(=O)c1ccc(F)cc1)CC31CCN(C(C)=O)CC1`, the activity change (Venus) came to 7.75% and the activity change (mCherry) was 25% (inactive).

For `COC(=O)C[C@@H]1CC[C@@H]2[C@H](COc3ccc(NC(=O)Nc4cccc(F)c4)cc3C(=O)N2C)O1`, the activity change (Venus) worked out at 6.13% and the activity change (mCherry) is 6.13% (inactive).

`CCNC(=O)[C@@H]1[C@@H](CO)[C@@H]2Cn3c(ccc(C4=CCCCC4)c3=O)[C@@H]2N1Cc1ccccc1F`: the activity change (Venus) was -3.86% and the activity change (mCherry) was 2.73% (inactive).

`O=C(Nc1cc(F)ccc1F)N[C@H]1CC[C@H](CCn2cc(C3CCCC3)nn2)O[C@@H]1CO`: the activity change (Venus) was -13.1% and the activity change (mCherry) is -6.78% (inactive).

Take `C[C@H]1CN([C@@H](C)CO)C(=O)c2cc(C3=CCCC3)cnc2O[C@H]1CN(C)C(=O)Nc1ccc(F)cc1`: the activity change (Venus) turned out to be 6.92% and the activity change (mCherry) was 7.38% (inactive).

In the case of `C[C@@H]1CN([C@@H](C)CO)C(=O)c2cc(NC(=O)C3CCCCC3)ccc2O[C@@H](C)CCCCO[C@H]1CN(C)C(=O)Nc1ccc2c(c1)OCO2`, the activity change (Venus) is 1.19% and the activity change (mCherry) was 1.01% (inactive).

On to `CC(C)NC(=O)N1[C@H](C(=O)N2CCc3ccccc3C2)[C@@H](CO)[C@@H]2Cn3c(cccc3=O)[C@@H]21`, for which the activity change (Venus) turned out to be 7.39% and the activity change (mCherry) was 13.3% (inactive).

Consider `CCN1[C@@H]2Cn3c(ccc(C4=CCCCC4)c3=O)[C@H]1[C@@H](C(=O)N1CCCCC1)[C@@H]2CO`, for which the activity change (Venus) was -4.76% and the activity change (mCherry) was -0.187% (inactive).

With `C[C@H]1CN([C@@H](C)CO)C(=O)c2cc(/C=C/c3ccccc3)cnc2O[C@@H]1CN(C)C(=O)NC1CCCCC1`, the activity change (Venus) was -19.2% and the activity change (mCherry) was -26.2% (inactive).

In the case of `CS(=O)(=O)N1CC(=O)N2[C@@H](CO)[C@@H](c3ccc(C#CCC4CCCC4)cc3)[C@@H]2C1`, the activity change (Venus) was -6.84% and the activity change (mCherry) is -14.6% (inactive).

Turning to `COc1ccc(CN2[C@@H](CO)[C@@H]3c4ccccc4N(C(=O)Nc4ccccc4)C[C@@H]32)cc1`, the activity change (Venus) was -11.3% and the activity change (mCherry) was -12.7% (inactive).
